Our source for the seed-corrected z-score values is PubChem BioAssay AID1159506 (National Center for Advancing Translational Sciences (NCATS), 2015).

In all, about 59,000 sequences were measured (the read-out: median about -0.00055, lowest 2% from about -2 on). This is one part of a sample in which the lowest values are shown more often than they occur.

The nature of the test: Identification of proteins required for the processing of the EWS-FLI1 nascent transcript.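 Note: robust z of luciferase light less the median z of siRNAs with the same seed.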 Conditions: TC32 Ewing sarcoma NR0B1-luc vs CMV-luc (EWS-FLI1 target promoter against control promoter), 48 h; screened at 20 nM (by protocol). On the procedure: Ewing sarcoma (ES) cells depend on the EWS-FLI1 fusion transcription factor for cell survival. Using an assay of EWS-FLI1 activity and genome-wide siRNA screening we have identified proteins required for the processing of the EWS-FLI1 nascent transcript. Parallel genome-wide siRNA-mediated RNAi screens were conducted in Ewing sarcoma TC32 cell lines expressing a luciferase (luc) reporter protein driven by either the promoter of the EWS-FLI1 target gene NR0B1 (TC32-NR0B1-luc) or the CMV promoter (TC32-CMV-luc). Luciferase activity was assessed 48 hours post siRNA-transfection.
Twenty microl of serum-free media containing Lipofectamine RNAiMax (0.05 microl) was added to wells containing siRNA (0.8 pmol). Lipid and siRNA were allowed to complex for 45 min at ambient temperature before addition of 600 cells in RPMI-1640, 20% FBS to yield final transfection mixtures containing 20 nM siRNA in RPMI-1640, 10% FBS. Luciferase expression was measured using OneGlo (Promega, Madison, WI). The genome-wide screening campaign was conducted using Ambion's human genome library version 4.1 (Ambion, Austin TX). This library targets approximately 21000 human genes, three siRNAs per gene. Each siRNA is arrayed in an individual well of a 384-well plate. Parallel transfections were conducted in TC32-NR0B1-luc and TC32-CMV-luc cell lines and luciferase expression (OneGlo, Promega) was assayed 48 h later on a PerkinElmer Envision 2104 Multilabel plate reader (PerkinElmer, Waltham, MA). Qiagen's AllStars Negative control was incorporated on all screening plates for normalization (16 wells per plate). Qiagen, Germantown, MDsiGL4 was incorporated as a positive transfection control (16 wells per plate) on all plates. […] The raw luciferase data for the NR0B1- and CMV-luc screens were normalized and z-score-MAD transformed using standard methods (Chung et al., 2008). The miRNA-like seed sequence of every siRNA was determined and the median z-score for all siRNA sequences with the same seed sequence was calculated. This z-score was subtracted from the z-score associated with each siRNA with that seed sequence to generate a seed-adjusted z-score value (Z) that was used when the results for the three siRNAs corresponding to each gene were compared (Marine et al., 2012)
With UCUCGUUCCACCAGAUCCG against OGFR, the seed-corrected z-score was found to be 2.21.

On to UUCUGAACCUUCGCAGUGC against PPP1R3B, for which the seed-corrected z-score is 0.0534. Under UGUCUUCUCAUGCAGUUUC against ACSF2 stands -0.5. On to UCUUCUUUAUGUACCACCG against CDC37L1, for which the seed-corrected z-score turned out to be 0.00159. In the case of UCAUUGUUGAUUUGGUCUC against 3-Sep, the seed-corrected z-score was 1.43. In turn, UUCCGGGCAGCAAUAAUGG against PGM5 returned a seed-corrected z-score of -0.0662. Under ACCCUUAUGAAUUACACCC against PSMD1 stands -4.24; under UUUGUUACUUUGUCCAUUC against ARMC9, -0.253.

For the sequence UUUGCUAUCUUGCUGAUGC against LINC00615, the seed-corrected z-score is 0.184. Then ACAGUUUCGAAGGCGAAUG against ABCB9, with -1.83. Under UAGUUGUCGAUGUAAACUC against MUC2 stands -2.67; under AAAGUCCCAAGUGCUAAGA against FAM180B, 2.95; under UUUCCUUCUGCUCUCGUGC against RCAN3, 0.855. Then UAUCUUUAUCAAAACCUCG against EFCAB1, with -0.824.

For the sequence AAACUGACAAGUAGACUGG against ANKRD27, the seed-corrected z-score is -0.601. Consider UACCAGUCAGGGUCUUCAC against UBC, for which the seed-corrected z-score is -8.62. Then UUAGAGUCCAGAUUCAGGA against ST3GAL3, with 0.675. As to UGUUGAGUAGGUCCGUUCC against EPHA7, the seed-corrected z-score is 0.58. Turning to UUAGAGUUGGUGAUGAGCA against GALK1, the seed-corrected z-score stood at 1.7. Then UUCUGUGGAAGAUUUCUGG against TOP3A, with -0.163; and UCGGAUACGGGUGUGAUAC against SNX32, with 0.403; and UCUUCGAGUGAGUCAAUGC against C10orf12, with -0.0711. Under UUCUCUCAAGCUUCAAUGG against ZNF286A stands 0.716.

As for UCCAGUGCAAUGACUCUUG against ZNF114, the seed-corrected z-score was -2.45. Under AAUGAGAUAAUGUUGGUCA against SNX29P1 stands -1.77. Under UAUCCCAAUACAAAGUACU against RCE1 stands -1.06; under AAAUGAACAGGUUUGGAAC against GRPR, 0.695; under UUGGAGAUCAAUCCAGCCU against CBFB, 0.537. For the sequence UUCAGUACAUCUCUGCAGG against RDH12, the seed-corrected z-score worked out at 0.532.

UUAGGGAAAGGUCCUCCUU against ELK1P1 had a seed-corrected z-score of 0.104. Then UUCUUGGUAAGAUCGAGAG against RNF43, with -2.77; and UAUCUUCUAAUGCAAUCCU against RTP2, with 0.814.

As to UCAGGAUCAUGAGUAGGCG against DEPDC5, the seed-corrected z-score is 1.12. Under UUUGUGGUUAUUCUUUUAU against CDC42EP2 stands -0.0752.

For the sequence AUAGAUAUGUUCACAAGUG against UNC119B, the seed-corrected z-score was 0.327. Then UGAUGGUUGAAAUACUGGU against CITED2, with -2.05; and UAUGGUUAGACCGCUUUCG against KIAA0408, with 0.0809. Then AAUCUAUAACUCUUUGACC against MKKS, with -0.508; and UGCACGAUCCGUUUGCUUC against RNASE11, with -0.108; and UAGUAAGAAGAGUCAAUGC against PGA5, with -0.472. Take UCACGGUCAUCAUCUAGGG against FOPNL: the seed-corrected z-score was -2.56. Under UCUCUGUAUCGUAUGGUGG against NTN4 stands -0.868; under UUUCGAGUUUCAAUGCUCC against SEC31A, 0.675. Then UAUCAUCCAAAACUGUAUC against ASNSD1, with 0.0108. Then UUGUUGACCAUAGCUACUC against EWSR1, with -4.01; and UAUCCUAAAAUCGCUGUUG against ARNTL2, with -0.114; and AUCUGUAUAAUCGACAGGC against BARD1, with -1.42. As for UUAGUGUGAAUAGUGAUUU against PODXL, the seed-corrected z-score is 0.827. Under UUUAUAUUCAAUGGGCUUC against FAM45A stands -0.523; under ACUGGAAUAAGACCGGCUG against EMCN, -0.0798; under UACUGUCCCAAUGGUCAGC against EZH2, -2.1. The sequence ACGGAUUCUAGUUUAGAUG against KIAA0232 had a seed-corrected z-score of 2.72. On to UCUGUUCGAAAGUCAAAGC against SRBD1, for which the seed-corrected z-score is -0.955. The sequence UUCUUGAGAAGCAGGUUCU against STAT6 gave a seed-corrected z-score of -0.716. As for ACUCUUAUCAGGCACAUCC against IMPAD1, the seed-corrected z-score stood at -0.93. Then UAUAGUAAUCAGCUAGUGG against MED6, with -3.7. Under UUCCUGCUUGCCUCUAUGG against USP17L9P stands -0.281; under UACGUUUUCAGAGUAUCAC against PDCD10, 0.491. UGAGGGUUGAGUGUAAGUC against FUK: the seed-corrected z-score is -0.673. As for AGCUGGUCAAUGUAGUCGC against MAPK11, the seed-corrected z-score is 0.202. Under UUCUGGAGCAGACCUGUCC against DKK4 stands 0.057. Under AUCCUUGAAAGCCUCAUAC against XPR1 stands 0.211. Under UAAGUAGGCACAACACUCA against DEXI stands 0.701; under UUGACUACCAGGAAAGGCU against KRT86, -0.062; under UACGAUCAUUGCACUGUCC against FBN1, -0.21. Regarding AAAGUUACUCUUCCAAACC against POC1A, the seed-corrected z-score is -2.67. Turning to UUAGAUACAGGUAUGAACA against OR4C45, the seed-corrected z-score is 0.478.
